Among the data in PubChem BioAssay (NCATS) are Potency values, retold here.

Assay [1] can be described thus: S16 Schwann cell PMP22 intronic element beta-lactamase assay (AID 624044; calls by dose curve; also: nearly all actives have a fitted effect of over 15% in size). The essentials: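 Beta-lactamase reporter under a PMP22 intronic regulatory element in stable S16 rat Schwann cells; 24 h compound exposure. 460 nm blue signal normalized between DMSO (0%) and potassium clavulanate, with 535 nm FRET tracking viability; curves classed by r2 and response.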
The next assay relates to 3D7. As to the kind of experiment: qHTS profiling for inhibitors of Plasmodium falciparum proliferation (AID 504749). Also: nearly all actives have a fitted effect of over 60% in size. Also: potency is read from the fitted curve at half-maximal effect. The conditions noted are these: P. falciparum in erythrocytes, SYBR Green DNA, 72 h; series mostly up to 12.8 µM. An outline of the steps: (§1)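 SYBR Green fluorescence of parasite DNA, read after lysis and overnight dark incubation, measured growth over 72 h in erythrocyte culture at 0.3% parasitemia and 2.5% hematocrit. Data normalised to DMSO and 0.29 uM artemisinin, with plate-drift correction.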
A general note: qHTS replaces the single test concentration by a dilution series.

The subject of a further assay is ATS189. Described as above. The settings on record: P. falciparum in erythrocytes, SYBR Green DNA, 72 h; series mostly up to 12.8 µM. The essentials:
as §1

The next assay deals with ATS95. Described as above. The settings on record: P. falciparum in erythrocytes, SYBR Green DNA, 72 h; series mostly up to 12.8 µM. An outline of the steps: as §1
Another assay relates to CP192. Described as above. The conditions noted are these: P. falciparum in erythrocytes, SYBR Green DNA, 72 h; series mostly up to 12.8 µM. The essentials:
as §1

Another assay concerns CP217. Described as above. The settings on record: P. falciparum in erythrocytes, SYBR Green DNA, 72 h; series mostly up to 12.8 µM. An outline of the steps:
as §1

In a further assay the test system is CP238. Described as above. The settings on record: P. falciparum in erythrocytes, SYBR Green DNA, 72 h; series mostly up to 12.8 µM. An outline of the steps:
as §1

The subject of another assay is CP247. Described as above. The conditions noted are these: P. falciparum in erythrocytes, SYBR Green DNA, 72 h; series mostly up to 12.8 µM. The essentials: as §1
In another assay the test system is CP250. The assay is described as above. The conditions noted are these: P. falciparum in erythrocytes, SYBR Green DNA, 72 h; series mostly up to 12.8 µM. The essentials:
as §1

Another assay relates to CP265. The description is as above. The settings on record: P. falciparum in erythrocytes, SYBR Green DNA, 72 h; series mostly up to 12.8 µM. An outline of the steps:
as §1

The test system of another assay is CP305. The description is as above. The settings on record: P. falciparum in erythrocytes, SYBR Green DNA, 72 h; series mostly up to 12.8 µM. The essentials: as §1
A further assay concerns CP325. The description is as above. The conditions noted are these: P. falciparum in erythrocytes, SYBR Green DNA, 72 h; series mostly up to 12.8 µM. An outline of the steps:
as §1

Another assay concerns Dd2. Described as above. The settings on record: P. falciparum in erythrocytes, SYBR Green DNA, 72 h; series mostly up to 12.8 µM. An outline of the steps:
as §1

The subject of the next assay is N140. The assay is described as above. The conditions noted are these: P. falciparum in erythrocytes, SYBR Green DNA, 72 h; series mostly up to 12.8 µM. An outline of the steps:
as §1

A further assay concerns P93_24. Described as above. The settings on record: P. falciparum in erythrocytes, SYBR Green DNA, 72 h; series mostly up to 12.8 µM. The essentials:
as §1

A further assay concerns PAD. The assay is described as above. The settings on record: P. falciparum in erythrocytes, SYBR Green DNA, 72 h; series mostly up to 12.8 µM. An outline of the steps:
as §1

For the next assay, the system named is PC15. The assay is described as above. The settings on record: P. falciparum in erythrocytes, SYBR Green DNA, 72 h; series mostly up to 12.8 µM. An outline of the steps: as §1
A further assay has as its system PC49. The assay is described as above. The settings on record: P. falciparum in erythrocytes, SYBR Green DNA, 72 h; series mostly up to 12.8 µM. The essentials:
as §1

In another assay the test system is TAB109. The assay is described as above. The settings on record: P. falciparum in erythrocytes, SYBR Green DNA, 72 h; series mostly up to 12.8 µM. The essentials:
as §1

The subject of a further assay is FAB9. The assay is described as above. The conditions noted are these: P. falciparum in erythrocytes, SYBR Green DNA, 72 h; series mostly up to 12.8 µM. An outline of the steps: as §1

Records with an inconclusive call do not appear. Active and inactive are the calls of the source. Unless noted, calls follow the shape of the dose curve; as a rule, active = well fitted inhibition curve with a large enough effect; inconclusive = small, poorly fitted or top-dose-only effect; inactive = flat fitted curve, though single readings scatter.

`CC[N+](CC)(CC)CC[C@](O)(c1ccccc1)C1CCCCC1`: the Potency result (in assay [1]; in the assay with 3D7; with ATS189; in the assay with ATS95; with CP192; with CP217) was “inactive” throughout. The Potency result with CP238, in the assay on CP247, in the assay on CP250, in the assay with CP265, in the assay on CP305 and with CP325 was “inactive” each time. The Potency entry in the assay with Dd2, with N140, in the assay with P93_24, in the assay with PAD, in the assay with PC15 and with PC49 was “inactive” each time. In addition, the Potency result in the assay on TAB109 is “inactive”.

For the compound `O=C1O[C@H](CN2CCOCC2)CN1/N=C\c1ccc([N+](=O)[O-])o1`, the Potency entry (in assay [1]; in the assay with ATS189; in the assay with ATS95; in the assay with CP192; in the assay on CP217; in the assay on CP238) was “inactive” throughout. For the same compound, the Potency result in the assay on CP247, in the assay on CP250, in the assay on CP305, with CP325, with FAB9 and with PC15 was “inactive” throughout.

`C=CCOc1ccccc1OC[C@H](O)CNC(C)C`: the Potency entry (in assay [1]; with 3D7; in the assay on ATS189; in the assay on ATS95; with CP192; with CP217) was “inactive” throughout. For the same compound, the Potency entry in the assay with CP238, in the assay on CP247, in the assay with CP250, with CP265, with CP305 and in the assay on CP325 was “inactive” each time. Further, the Potency result with FAB9, with N140, with P93_24, with PAD, in the assay with PC15 and with PC49 was “inactive” throughout. In the assay on TAB109, the Potency entry is “inactive”.

`CC1(C)O[C@@H]2C[C@H]3[C@H]4C[C@H](F)C5=CC(=O)CC[C@]5(C)[C@@H]4[C@H](O)C[C@]3(C)[C@]2(C(=O)CO)O1`: the Potency result (in assay [1]; in the assay with 3D7; in the assay on ATS189; in the assay on ATS95; in the assay on CP217; in the assay on CP238) was “inactive” in each case. The Potency entry in the assay with CP247, in the assay with CP250, in the assay on CP265, with CP305, in the assay on CP325 and with Dd2 was “inactive” each time. In addition, the Potency result with FAB9, with N140, with P93_24, in the assay with PAD, in the assay with PC15 and in the assay with PC49 was “inactive” in each case. The Potency entry in the assay with TAB109 was “inactive”.

Turning to `CNC[C@H](O)c1ccc(OC(=O)C(C)(C)C)c(OC(=O)C(C)(C)C)c1`, the Potency result (in assay [1]; with 3D7; in the assay on ATS189; in the assay with ATS95; with CP192; in the assay with CP217) was “inactive” throughout. Besides, the Potency entry in the assay with CP238, with CP247, in the assay with CP250, with CP265, in the assay with CP305 and in the assay with CP325 was “inactive” in each case. In addition, the Potency entry with Dd2, with FAB9, in the assay with N140, with P93_24, with PAD and in the assay on PC49 was “inactive” throughout. Besides, the Potency entry in the assay on TAB109 is “inactive”.

With `CC(=O)O[C@]1(C(C)=O)CC[C@@H]2[C@@H]3C=C(C)C4=CC(=O)CC[C@@]4(C)[C@H]3CC[C@]21C`, the Potency result (in [1]; in the assay on 3D7; in the assay with ATS189; with ATS95; in the assay on CP192; with CP217) was “inactive” each time. The Potency entry with CP238, in the assay with CP247, in the assay on CP250, with CP265, in the assay with CP305 and in the assay with CP325 was “inactive” throughout. Further, the Potency result in the assay on Dd2, with FAB9, with N140, in the assay on P93_24, in the assay on PAD and in the assay on PC15 was “inactive” each time. In addition, the Potency entry in the assay with PC49 and with TAB109 was “inactive” throughout.

With `CO[C@H]1[C@H](O[C@H]2O[C@@H](C)[C@@H](O[C@@H]3C[C@](C)(O)[C@H](OC(=O)CC(C)C)[C@H](C)O3)[C@@H](N(C)C)[C@@H]2O)[C@@H](CC=O)C[C@@H](C)[C@@H](O)/C=C\C=C/C[C@@H](C)OC(=O)C[C@H]1OC(C)=O`, the Potency result (in assay [1]; in the assay on 3D7; in the assay on FAB9; in the assay on PC49) was “inactive” each time. For the same compound, the Potency with Dd2 is 1.41 µM (active); with TAB109 it was 1 µM (active).

In the case of `CO[C@]1(NC(=O)C2SC(=C(C(N)=O)C(=O)O)S2)C(=O)N2C(C(=O)O)=C(CSc3nnnn3C)CS[C@H]21` (stereo partly drawn), the Potency entry (in assay [1]; in the assay with 3D7; in the assay on ATS189; with ATS95; with CP192; with CP217) was “inactive” throughout. Also, the Potency result in the assay on CP238, with CP247, with CP250, in the assay on CP265, in the assay on CP305 and in the assay with CP325 was “inactive” in each case. For the same compound, the Potency entry in the assay with Dd2, in the assay with FAB9, in the assay on N140, in the assay with PAD, with PC15 and with PC49 was “inactive” each time. In addition, the Potency entry with TAB109 was “inactive”.

With `C=CCN1C(=CCO)[C@H]2C[C@H]3[C@@H]1CC[C@@]31c3ccccc3N3C=C4[C@@H]5N(/C=C/2[C@H]31)c1ccccc1[C@]51CC[C@H]2[C@H]1C[C@@H]4/C(=C/CO)N2CC=C`, the Potency entry (in assay [1]; in the assay with 3D7; in the assay on ATS189; with ATS95; in the assay on CP192; in the assay with CP217) was “inactive” throughout. Also, the Potency result in the assay on CP238, in the assay on CP247, in the assay on CP250, in the assay with CP265, with CP305 and with CP325 was “inactive” in each case. Moreover, the Potency entry with Dd2, in the assay with FAB9, in the assay with N140, in the assay on P93_24, with PAD and in the assay on PC15 was “inactive” in each case. Further, the Potency entry in the assay with PC49 and in the assay on TAB109 was “inactive” each time.

For `COc1ccc(C[C@@](C)(N)C(=O)O)cc1OC`, the Potency result (in assay [1]; in the assay on 3D7; in the assay on ATS189; in the assay with ATS95; in the assay on CP192; in the assay with CP217) was “inactive” throughout. In addition, the Potency result with CP238, in the assay on CP247, with CP250, with CP265, in the assay with CP305 and in the assay with CP325 was “inactive” each time. The Potency entry in the assay on Dd2, with FAB9, in the assay on N140, with P93_24, in the assay with PAD and in the assay with PC15 was “inactive” each time. In addition, the Potency entry in the assay on PC49 and in the assay on TAB109 was “inactive” each time.

Regarding `COc1cc(N)c(Cl)cc1C(=O)N[C@H]1CCN(CCCOc2ccc(F)cc2)C[C@H]1OC`, the Potency entry (in assay [1]; in the assay with CP192; in the assay on FAB9; with PC15; with PC49) was “inactive” throughout. Further, the results for the Potency with CP265 and in the assay with Dd2 were 3.98 µM (active) and 3.55 µM (active), respectively.

Turning to `CCOC(=O)[C@H](CCc1ccccc1)N[C@@H](C)C(=O)N1[C@H](C(=O)O)C[C@H]2CCC[C@@H]21`, the Potency result (in assay [1]; with 3D7; in the assay with ATS189; with ATS95; in the assay with CP192; in the assay on CP217) was “inactive” in each case. Also, the Potency result in the assay on CP238, in the assay with CP247, with CP250, in the assay on CP265, in the assay with CP305 and in the assay on CP325 was “inactive” each time. For the same compound, the Potency entry in the assay on Dd2, with FAB9, with N140, in the assay with P93_24, in the assay with PAD and in the assay on PC15 was “inactive” throughout. For the same compound, the Potency entry in the assay with PC49 and in the assay on TAB109 was “inactive” each time.

As to `C[N+]12CCC(CC1)[C@@H](OC(=O)C(O)(c1ccccc1)c1ccccc1)C2`, the Potency entry with 3D7, in the assay with ATS189, in the assay on ATS95, in the assay with CP192, with CP217 and in the assay with CP238 was “inactive” in each case. Moreover, the Potency entry with CP247, in the assay on CP250, in the assay with CP265, in the assay on CP325, with Dd2 and in the assay on FAB9 was “inactive” throughout. In addition, the Potency result with N140, in the assay on P93_24, in the assay with PAD, with PC15, in the assay on PC49 and in the assay with TAB109 was “inactive” in each case.
